The record followed here is PubChem BioAssay (NCATS).

Molecules are shown by their SMILES. Records with an inconclusive call do not appear. The source made the active and inactive calls. Calls come from the whole dose curve; as a rule, active = well fitted inhibition curve with a large enough effect; inconclusive = small, poorly fitted or top-dose-only effect; inactive = flat fitted curve, though single readings scatter. Where a SMILES comes first, the peptide text is derived from it. Bridges are numbered along the chain shown (N, C = ends). [ ]: non-standard residue; d: D form. Orn = NCCC[C@H](N)C(=O)O; Mpa = O=C(O)CCS
% is set by controls: 0 for no effect and ±100 for the full control effect; potency is the fitted concentration of half-maximal effect.

A short description of this test: P-glycoprotein substrates identified in KB-8-5-11 adenocarcinoma cell line, qHTS therapeutic library screen (AID 1346987). Note: nearly all actives have a fitted effect of over 65% in size. As to conditions: KB-8-5-11 (P-gp overexpressing) viability, CellTiter-Glo, 72 h; series mostly up to 44.5 µM; activity change, negative = cytotoxicity: at the top concentration. Put shortly:
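Human cervical adenocarcinoma KB-8-5-11 cells, selected in colchicine to over-express P-gp and assayed without it, were exposed for 72 h to titrated compounds. An ATP-based luminescent viability signal gave AC50.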
A general note: In qHTS, concentration-response curves come from the screen itself.
For `Cc1cn(CCN2CCN(c3ccccc3-c3cc(C#N)cc(C(=O)NCCCN4CCCC4)c3)CC2)c2ccccc12`, the Potency was 18.4 µM (active).

In the case of `COC1=CC(=O)O/C1=C(/OC)[C@@H]1O[C@H]1c1ccccc1`, the “activity change, negative = cytotoxicity” value was 0.237% (inactive).

In the case of `Cc1cc(C(=O)Nc2cc(Nc3ccc4c(/C=C/c5ccccn5)n[nH]c4c3)ccc2F)n(C)n1`, the Potency is 18.4 µM (active).

On to `CCOc1ccc(C[C@H]2NC(=O)CCSSC[C@@H](C(=O)N3CCC[C@H]3C(=O)N[C@@H](CCCN)C(=O)NCC(N)=O)NC(=O)[C@H](CC(N)=O)NC(=O)[C@H]([C@@H](C)O)NC(=O)[C@H]([C@@H](C)CC)NC2=O)cc1` ([Mpa][dY](Et)ITNCP[Orn]G-NH2; disulfide 1-6), for which the “activity change, negative = cytotoxicity” value was 4.4% (inactive).

As to `CCNC(=O)Nc1ccc(-c2nc3c(c(N4CCOCC4C)n2)CCN(C2COC2)C3)cc1` (centres undefined), the Potency was 1.84 µM (active).

With `COC1CC(=O)C23C(=O)NC(CC(C)C)C2C(C)C(C)=CC3/C=C(\C)CCCC1O` (centres undefined), the “activity change, negative = cytotoxicity” value is -12.3% [at 17.3 µM] (inactive).

Take `O=C(Nc1ccc(N(Cc2ccsc2)C(=O)Cn2nnc3ccccc32)cc1)C1CC1`: the “activity change, negative = cytotoxicity” value was -25.3% (inactive).

Turning to `C=CC(=O)Nc1cc(-n2c(=O)ccc3cnc4ccc(-c5ccc(NS(C)(=O)=O)cc5)cc4c32)ccc1C`, the compound was classed as inactive.

For `COc1ccc2nccc(C(=O)CC[C@@H]3CCN(CC#Cc4cc(F)cc(F)c4F)C[C@@H]3C(=O)O)c2c1`, the outcome was inactive.

For `C/C=C(\C)[C@@H]1C(C)=C[C@@H]2[C@H]([C@@H]1/C=C/C=C/C(=O)O)[C@@H](C)CC[C@@H]2O`, the Potency is 11.4 µM (active).

As to `COc1cc(NC(=O)c2cccc(-n3cc(NC(=O)Nc4cccc(C)c4)cn3)c2)cc(OC)c1OC`, the “activity change, negative = cytotoxicity” value was 4.53% (inactive).

As for `CC(=O)N[C@H]1[C@H](O[C@H]2CC[C@@]3(C)C(CC[C@]4(C)C3CC=C3C5CC(C)(C)CC[C@]5(C(=O)O)C(O)C[C@]34C)C2(C)C)O[C@H](CO[C@@H]2O[C@H](C)[C@H](O)[C@H](O)[C@H]2O[C@@H]2OC[C@@H](O)[C@H](O)[C@H]2O)[C@@H](O)[C@@H]1O` (some centres undefined), the activity change, negative = cytotoxicity was -2.51% [at 9.29 µM] (inactive).

Regarding `CC1(C=O)CCCC2(C)C1CCC13CC(CO)C(CCC12)C3` (centres undefined), the “activity change, negative = cytotoxicity” value was 2.5% (inactive).

Take `O=C1Nc2ccccc2-c2nc3ccccc3c(=O)n2-c2c(O)cccc21`: the “activity change, negative = cytotoxicity” value is -2.59% (inactive).

`C[C@@H](NC(=O)c1ccc(C#Cc2cccc(F)c2)cn1)C(C)(C)O`: the “activity change, negative = cytotoxicity” value was -12.1% (inactive).

For `Cc1cc(C)c(-n2cc(C)c3c(Cl)nc(C)nc32)c(C)c1`, the “activity change, negative = cytotoxicity” value is -16% (inactive).

For the compound `NCCCNCCCCNC(=O)C(O)NC(=O)CCCCCCN=C(N)N` (centres undefined), the “activity change, negative = cytotoxicity” value was -27.9% (inactive).

For the compound `CN1CC(O)c2cc(N=NC(N)=O)c(O)cc21` (centres undefined), the “activity change, negative = cytotoxicity” value is -12.5% (inactive).

Take `CCC(C)/C=C(C)/C=C/C1=CC2=CC(=O)C3(C)OC(C)(O)C(C(=O)OC)C3C2=CO1` (centres undefined): the “activity change, negative = cytotoxicity” value is 2.48% [at 17.3 µM] (inactive).

With `COC1C=C(C)C(O)(CO)C2(C)CCCC(C)(C)C12` (centres undefined), the “activity change, negative = cytotoxicity” value is -18.1% (inactive).

For the compound `COc1cc2ncnc(Nc3cccc(I)c3)c2cc1OC`, the Potency was 5.8 µM (active).

In the case of `Cc1c(O)cc2c(c1C)O[C@](C)(CCC[C@H](C)CCC[C@H](C)CCCC(C)C)CC2`, the “activity change, negative = cytotoxicity” value was 1.21% (inactive).

For `CCC1C(=O)N(C)c2cnc(Nc3ccc(C(=O)NC4CCN(C)CC4)cc3OC)nc2N1C1CCCC1` (centres undefined), the Potency was 0.231 µM (active).

With `CCOc1ccc(-n2c(C(C)N(Cc3cccnc3)C(=O)Cc3ccc(F)c(C(F)(F)F)c3)nc3ncccc3c2=O)cc1` (centres undefined), the “activity change, negative = cytotoxicity” value is 5.44% (inactive).

As to `Cn1ncc(Cl)c1-c1cc(C(=O)N[C@H](CN)Cc2cccc(F)c2)sc1Cl`, the Potency was 18.4 µM (active).

With `Cc1[nH]c2ccccc2c1CCNCc1ccc(/C=C/C(=O)NO)cc1`, the Potency was 0.366 µM (active).

As for `CC1CCC(=O)CC(SCC(O)C(=O)O)CCC(=O)O1` (centres undefined), the “activity change, negative = cytotoxicity” value was -6.51% (inactive).

Take `CCC(=O)O`: the “activity change, negative = cytotoxicity” value is 3.95% (inactive).

For the compound `CC(=O)O[C@@H]1C[C@@]2(C)C(CC[C@]3(C)C2CC=C2C4CC(C)(C)CC[C@]4(C(=O)O)CC[C@]23C)C(C)(C)[C@H]1O` (some centres undefined), the “activity change, negative = cytotoxicity” value was -14.5% [at 17.3 µM] (inactive).

Turning to `Cn1cc(-c2ccc(S(=O)(=O)n3ccc(/C=C/C(=O)Nc4ccccc4N)c3)cc2)cn1`, the Potency is 2.59 µM (active).

As to `NCCOc1cc(C(=O)Nc2cc(OCCN)c3ccccc3n2)nc(C(=O)Nc2cc(OCCN)c3ccccc3n2)c1`, the “activity change, negative = cytotoxicity” value was -0.506% (inactive).

With `C[C@H]1CC[C@@]2(OC1)O[C@H]1CC3C4CC[C@H]5C[C@@H](O)CC[C@]5(C)C4=CC(=O)[C@]3(C)[C@H]1[C@@H]2C` (some centres undefined), the “activity change, negative = cytotoxicity” value was -1.11% [at 17.3 µM] (inactive).

In the case of `CCOc1ccc(Cc2nc(-c3c(C)nc4ccccn34)cs2)cc1`, the Potency is 0.0184 µM (active).

With `C[C@@H]1C[C@H]2C3C[C@H](F)C4=CC(=O)C=CC4(C)[C@@]3(F)[C@@H](O)CC2(C)[C@@]1(O)C(=O)COC(=O)C(C)(C)C` (some centres undefined), the “activity change, negative = cytotoxicity” value was -14.2% (inactive).
